These results are taken from PubChem BioAssay (NCI).

Each structure is given as a SMILES string. This is part of a sample that, as a whole, favours compounds with a hit. Of some 83,000 tested, about 20% had one in any assay.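 Note: values are percent growth. 100 is the growth of untreated cells, values between 100 and 0 indicate rising inhibition; between -100 and 0 indicates cell death.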 A number with no mark means an inactive call. The source made the active and inactive calls.

The test system of this assay is SK-OV-3 ovarian. Kind of assay: NCI-60 one-dose screen, 48 h (100 = growth as untreated, 0 = no growth, -100 = all killed). Conditions: 10 µM. On the procedure: Growth inhibition of the SK-OV-3 human tumor cell line is measured as a screen for anti-cancer activity. Cells are grown in 96 well plates and exposed to the test compound for 48 hours. Compounds are tested at a single concentration, which is 10^-5 M for most compounds. The reported endpoint is percent growth (GI% or GIPRCNT), where numbers from 0 - 100% represent growth inhibition, and numbers from -100% - 0 represent cell death. For example, a value of 40 represents 60% growth inhibition. A value of 0 means no net growth occurred over the course of the experiment. A value of -40 indicates 40% of cells at the beginning of the experiment died by the end of the experiment. A value of -100 means all cells are dead at the end of the experiment.
NCI-60 Human Tumor Cell Lines Screen was performed using the standard one-dose NCI protocol, which is described in more detail at https://dtp.cancer.gov/discovery_development/nci-60/default.htm.
Compounds with GIPRCNT values below 10 were considered active. Activity score was based on GIPRCNT using the following formula: […]
Score is 0 for GIPRCNT values of 100 or above, 50 for GIPRCNT values of 0, and 100 for GIPRCNT values of -100.
As to `CC(C)CCCC(=O)O`, the growth was 108%.

Consider `C/C(=C\c1cc(Cl)ccc1OCC(=O)O)[N+](=O)[O-]`, for which the growth is 97.7%.

As to `Nc1ncnc2[nH]ncc12`, the growth is 2.06% (active).

With `Cc1cc(=O)cc(C)n1-c1ccccc1`, the growth is 94.7%.

Regarding `Oc1ccc(O)cc1`, the growth is 114%.

Regarding `CC[N+](C)(CC)CCO`, the growth was 103%.

`Cc1ccc(/C(C#N)=C/c2ccc3c(c2)OCO3)cc1`: the growth is 82.8%.

`CC1(C)Nc2cccc3c(N=Nc4ccc(N=Nc5ccccc5)c5ccccc45)ccc(c23)N1`: the growth was 95.6%.

Regarding `COc1cc2cc(c1Cl)N(C)C(=O)C[C@H](OC(=O)[C@H](C)N(C)C(C)=O)[C@]1(C)O[C@H]1[C@H](C)[C@@H]1C[C@@](O)(NC(=O)O1)[C@H](OC)C=C/C=C(\C)C2`, the growth is 36.1%.

`C/C=C/CC(C)C(O)C1C(=O)NC(CC)C(=O)N(C)CC(=O)N(C)C(CC(C)C)C(=O)NC(C(C)C)C(=O)N(C)C(CC(C)C)C(=O)NC(C)C(=O)NC(C)C(=O)N(C)C(CC(C)C)C(=O)N(C)C(CC(C)C)C(=O)N(C)C(C(C)C)C(=O)N1C` (stereo not given): the growth is 40.4%.

Regarding `NC(N)=Nc1cc2ccccc2c2ccccc12`, the growth was 80.2%.

In the case of `O=C(O)[C@@H]1[C@H]2C[C@H]3c4[nH]c5ccccc5c4CCN3C[C@@H]2CC[C@@H]1O`, the growth was 115%.

On to `CCCCCC(C)(CC(=O)O)CC(=O)O`, for which the growth is 114%.

Take `Nc1ccc(N)c([N+](=O)[O-])c1`: the growth is 113%.

Regarding `Cc1ccc(C(=O)N/N=C/c2ccc3c(c2)OCO3)cc1`, the growth is 93.4%.

On to `O=C(Nc1cccc(NC(=O)Nc2cc(C(F)(F)F)ccc2Cl)c1)Nc1cc(C(F)(F)F)ccc1Cl`, for which the growth is 36.2%.

In the case of `Cc1cc(/C=C/c2ccc3cc(N(C)C)ccc3[n+]2C)c(C)n1-c1ccccc1`, the growth was -32.2% (active).

Regarding `Oc1ccc(Cc2ccccc2)c2cccnc12`, the growth is 19.9%.

In the case of `O=[N+]([O-])c1ccc(O)c(S(=O)(=O)O)c1`, the growth was 110%.

Take `CC(=O)Nc1cccc(NC(C)=O)n1`: the growth is 101%.

Turning to `Cc1ccccc1N=C(c1ccccc1)C1C(=O)c2ccccc2C1=O`, the growth is 61.8%.

Take `O=c1cc2oc3cc(O)c(O)cc3c(-c3ccccc3O)c-2cc1O`: the growth was 57.4%.

With `O=[N+]([O-])c1ccc(-c2ncc(-c3ccc(Br)cc3)o2)cc1`, the growth was 112%.

As to `Cc1ccc(N)cc1[N+](=O)[O-]`, the growth was 112%.

Take `CC(=O)OC(OC(C)=O)C1CCCO1` (stereo not given): the growth is 105%.

Turning to `O=c1cc(-c2ccccc2)nc2cc(-c3ccco3)[nH]n12`, the growth was 90.3%.

As to `CC(=O)NC(N)=S`, the growth is 118%.

Consider `[O-][N+](=Nc1cccc(Cl)c1)c1cccc(Cl)c1`, for which the growth is 110%.

Regarding `CC(=O)Cc1ccc(-c2ccccc2)cc1`, the growth was 108%.

Regarding `S=c1[nH]ccn1-c1ccccc1Cl`, the growth was 111%.

`O=C(c1ccc(Cl)cc1)c1ccccc1Cl`: the growth is 96.3%.

On to `O=[N+]([O-])c1ccc(/C=C/C=C/c2ccccc2)c(Cl)c1`, for which the growth was 98.8%.

Take `O=C1c2ccccc2C(=O)N1OCc1ccccc1`: the growth was 99.2%.

As for `CCCCOC(=O)c1ccc(C(C)C)cc1`, the growth is 90.4%.

As to `OCc1ccc(-c2ccc(-c3ccc(CO)s3)o2)s1`, the growth is 78.2%.

Take `CC(=Nc1ccccc1)C1=C(O)C(Cc2cccc(F)c2)NC1=O` (stereo not given): the growth was 4.34% (active).

Regarding `CCOC(=O)C1=C(Nc2ccc(Br)cc2)C(=O)N(CC)C1`, the growth was 102%.

Take `CC12CC3CC1C(C(=O)O2)C3C(=O)O` (stereo not given): the growth was 95.6%.

`CC1=CC(=O)c2ccccc2C1=O`: the growth is 108%.

Consider `OC1CCCc2ccccc21` (stereo not given), for which the growth is 98.7%.
